# High-throughput results: PubChem BioAssay, National Center for Advancing Translational Sciences (NCATS)
# NS1 inh: inhibitors of influenza NS1 protein function | 0.4% of 270,000 active | Potency, µM (series often up to 46.1 µM), inactives show at the highest dose activity, positive = more growth; calls by dose curve; also: actives are rising curves; nearly all actives have a fitted effect of over 50% in size
#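 Recovery from NS1-induced slow growth read by OD600 in budding yeast switched to galactose assay medium (pH 6.0, -URA) at 1:100 dilution. Compound 23 nl per well; the matching strain lacking NS1 serves as control.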
# Cruzain Triton: inhibitors of Trypanosoma cruzi cruzain with detergent. P25779. purified cruzain, Z-FR-AMC fluorescence, 0.01% Triton. Potency, µM, inactives show max response, negative = inhibition, most hits filed as inhibitors. 0.43% of 200,000 active;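 also: plate controls were neutral wells for no effect and buffer without enzyme for full effect; nearly all actives have a fitted effect of over 40% in size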
# Target sequence (P25779 123-467 limits assumed): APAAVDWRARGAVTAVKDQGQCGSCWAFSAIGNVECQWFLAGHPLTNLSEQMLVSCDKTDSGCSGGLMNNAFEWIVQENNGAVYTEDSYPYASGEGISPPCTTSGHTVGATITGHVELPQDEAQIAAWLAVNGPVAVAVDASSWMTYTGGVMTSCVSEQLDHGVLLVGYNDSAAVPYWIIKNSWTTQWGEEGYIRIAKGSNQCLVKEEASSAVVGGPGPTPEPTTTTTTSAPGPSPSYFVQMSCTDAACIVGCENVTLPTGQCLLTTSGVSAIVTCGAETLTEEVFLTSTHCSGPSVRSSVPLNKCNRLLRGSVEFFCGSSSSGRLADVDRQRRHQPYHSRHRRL
#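 Cysteine protease activity tested under reducing, mildly acidic conditions (100 mM sodium acetate pH 5.5, 5 mM DTT) plus 0.01% Triton X-100. Cruzain 1.5 nM; substrate Z-FR-AMC 2 uM; 15 min compound preincubation at room temperature.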
# Cruzain inh noDet: inhibitors of Trypanosoma cruzi cruzain without detergent; AID 1476; purified cruzain, Z-FR-AMC fluorescence, no detergent; 2.3% of 200,000 active; Potency, µM, inactives show max response, negative = inhibition, most hits filed as inhibitors; P25779;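 also: plate controls were enzyme without inhibitor for no effect and buffer without enzyme for full effect; nearly all actives have a fitted effect of over 40% in size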
#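 Detergent-free condition (0.00005% Triton X-100) in acetate buffer pH 5.5 with DTT. 1.5 nM enzyme and compound were pre-mixed 15 min, then 2 uM Z-FR-AMC substrate added; reaction progress from fluorescence change between first and third reads (60 s).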
# The depositor's hits bear a star; ? = inconclusive; / = not tested or not shown; ! = not confirmed by another sample. Many of the other results were omitted from the sample, so hits are more common in it than they were. Unless noted, calls follow the shape of the dose curve; as a rule, active = well fitted curve in the direction sought with a large enough effect; inconclusive = small, poorly fitted or top-dose-only effect, or another doubt; inactive = no such curve, though single readings can be large; an effect the other way counts as inactive or inconclusive. Potency is read from the fitted curve at half-maximal effect.
SMILES,NS1 inh,Cruzain Triton,Cruzain inh noDet
CCCn1c(=O)c(C(=O)NNS(=O)(=O)c2ccc(C)cc2)c(O)c2ccccc21,-3%,-4%,13µM*
CCc1ccc2[nH]c(=O)c(C(c3nnnn3CC3CCCO3)N3CCCc4ccccc43)cc2c1 (stereo not drawn),-29%,-7%,15%
FC(F)Sc1ccc(NC(=S)NC2CCC(NC(=S)Nc3ccc(SC(F)F)cc3)CC2)cc1 (stereo not drawn),5%,2%,16µM*
COC(=O)c1c(-c2cccs2)csc1NC(=O)COc1ccc(C(C)(C)C)cc1,/,-4%,25µM*
Nc1nc(Nc2cccc(F)c2)nc(NCCO)c1[N+](=O)[O-],4%,/,/
O=C(CNC(=O)C1CCCCC1)NC1CCCCC1,14%,/,/
O=c1cc(N2CCN(c3ccccc3F)CC2)[nH]c(=O)n1-c1ccc(Br)cc1,-20%,-1%,25µM*
CCN(C(=O)CSc1nc2ccccc2n1Cc1ccccc1C#N)c1ccccc1,/,0%,?
COc1cccc(/C=N/n2c(C3CCCCC3)n[nH]c2=S)c1OC,0%,/,/
CC(C)c1ccc(/C=C(/C#N)c2nnc(NC(=O)c3ccccc3)s2)cc1,17%,-6%,13µM*
CC(C)Cn1c(=O)c2ccccc2n2c(CCC(=O)N3CCN(c4ccccc4F)CC3)nnc12,/,2%,13%
NS(=O)(=O)c1ccc(CCNC(=O)c2nc(SCc3ccccc3F)ncc2Cl)cc1,/,0%,?
Cc1sc(NC(=O)Cc2ccc3c(c2)OCO3)nc1-c1ccc2c(c1)CCN2C(=O)c1ccc(F)cc1,17%,-4%,6.3µM*
CN1CCCC[C@@H]1CCN1CCCCC1,-1%,-1%,-8%
O=C(NCc1ccc(/C=N\NC(=O)C(=O)Nc2ccccc2Br)o1)C(=O)Nc1ccccc1,14%,/,/
Clc1ccccc1-c1nccc(NCc2ccccc2)n1,/,-5%,20%
CCN1c2ccccc2-c2nc(SCC(=O)Nc3ccc(C)c(Cl)c3)ncc2S1(=O)=O,/,-1%,?
CCNc1ncc2nc(-c3cc(F)cc(F)c3)c(=O)n(C3CC3)c2n1,/,4%,16%
CCOc1ccccc1N1Cc2ccccc2C1,0%,5%,?
Cc1ccc(C(C)C)c(OC(C)C(=O)NCC2(N(C)C)CCCCC2)c1 (stereo not drawn),/,5%,-12%
COc1ccccc1-n1c(SCC(=O)Nc2ccccc2C)nc(O)cc1=O,?,-13%,-11%
COc1c(Cl)cc(Cl)cc1/C=C/C(=O)c1ccc(NC(=O)c2cccs2)cc1,8%,-3%,32µM*
COc1ccccc1-n1c(SCC(=O)c2ccc(O)cc2O)nc2cc([N+](=O)[O-])ccc21,4%,-2%,13µM*
Cc1cc(NC(=O)Nc2ccc(N(C)C)cc2)c2cc(F)cc(F)c2n1,/,-2%,?
COc1ccc2nc(/C(C#N)=C\c3ccc(Oc4ccc([N+](=O)[O-])cn4)cc3)[nH]c2c1,?,-6%,25µM*
SMILES,NS1 inh,Cruzain Triton,Cruzain inh noDet
O=C1C(SCCO)=C(SCCO)C(=O)c2ccccc21,-36%,?,25µM*!
Cc1cccc(CNC(=O)Cc2csc3ccccc23)c1,/,-1%,-28%
O=C(Nc1nnc(C2CC2)s1)C1CC(=O)N(c2ccc3c(c2)OCCO3)C1 (stereo not drawn),27%,-1%,-9%
COc1ccc2ccccc2c1/C=N/NC(=O)c1ccc([N+](=O)[O-])cc1,1%,/,/
COc1ccc(/C=c2\sc3nc(-c4ccccc4)c(-c4ccccc4)n3c2=O)cc1OC,2%,-19%,?
COc1ccccc1/C=C\C=N\n1c(C2CCCCC2)n[nH]c1=S,9%,-5%,6.3µM*
Cc1cc(F)ccc1NC(=O)CCn1nc(C)c(S(=O)(=O)N2CCCCC2)c1C,/,-1%,-4%
Cc1cc(C)c(NC(=O)C2c3ccccc3Oc3ccccc32)c(C)c1,2%,4%,13µM*
COC(=O)c1ccc(/C=N/Nc2nc(-c3ccc(C)cc3)cs2)cc1,-19%,-11%,13µM*
COc1cc(/C=C\C(=O)N2CCC=CC2=O)cc(OC)c1OC,/,-3%,-13%
COc1ccccc1CNc1cc(-c2ccoc2)ncn1,/,-3%,-30%
C=C(CCC12O[C@H](C(=O)O)[C@@](O)(C(=O)O)[C@](C(=O)O)(O1)[C@H](OC(=O)/C=C/[C@@H](C)C[C@@H](C)CC)[C@H]2O)[C@@H](OC(C)=O)[C@H](C)Cc1ccccc1,/,-8%,26%
COc1cc(F)c(S(=O)(=O)Nc2c(C)n(C)n(-c3ccccc3)c2=O)cc1OC,/,1%,10%
COc1cccc(NC(=O)/C(C#N)=C\c2cn(Cc3ccc(Cl)cc3)c3ccccc23)c1,/,-3%,10µM*
CCOc1ccccc1CNC(=O)Cn1cc2c(n1)-c1c(oc(C(=O)N3CCCC3)c1C)CC2,/,-3%,3%
CC1(C)OCC(CSC2=C(SCC3COC(C)(C)O3)C(=O)c3ncccc3C2=O)O1 (stereo not drawn),/,16µM*,?
O=[N+]([O-])c1cccc(Cl)c1Cl,/,-4%,6%
O=C(NCc1ccc(Cl)cc1)c1cc(-c2ccc(F)cc2)on1,/,-2%,?
COc1cccc(N2CCN(c3ccc4nnc(CCC(=O)O)n4n3)CC2)c1,/,-3%,4%
Nc1nc(Cl)nc2c1ncn2[C@@H]1O[C@H](CO)[C@H](O)[C@H]1O,0%,3%,-4%
COc1cccc(C(=O)NCC(=O)N/N=C/c2cccc(OC(=O)c3ccc([N+](=O)[O-])cc3)c2)c1,2%,-19%,?
CCOC(=O)c1cc2c(=O)n3ccccc3nc2n(CCOC)c1=NC(=O)c1c(-c2ccccc2Cl)noc1C,/,-1%,0%
CN1C(=O)/C(=N/OC(=O)c2ccccc2)c2ccccc21,-89%,4.5µM*,6.3µM*
COC(=O)CSc1nnc(-c2c[nH]c3ccccc23)o1,-12%,/,/
Cc1nc(NC(=S)NC(=O)COc2ccc(Cl)cc2)ccc1Br,15%,1%,?
SMILES,NS1 inh,Cruzain Triton,Cruzain inh noDet
CCN(CC)S(=O)(=O)c1ccc(-c2csc(=Nc3cccc(C(F)(F)F)c3)n2Cc2ccc3c(c2)OCO3)cc1,/,-3%,-11%
Cc1cc(O)c(C(C)C)cc1CN1CCCCC1,0%,2%,-5%
CCCCOC(C)=O,/,-2%,0%
O=C1NC(=O)N(c2ccccc2)C(=O)/C1=C\C=C\c1ccccc1,13%,/,/
COc1ccccc1N1CCN(C(=O)c2ccc3nc(-c4ccco4)c(-c4ccco4)nc3c2)CC1,14µM*,13µM*,?
O=C(Cc1ccc(F)cc1)NCCc1csc2nc(-c3ccccc3F)nn12,/,-2%,2%
O=C(Cc1ccccc1)N(Cc1cccnc1)c1nc2c(F)cc(F)cc2s1,/,-6%,?
Cc1ccc(S(=O)(=O)c2nc(C)oc2NCc2ccccc2)cc1,-4%,20µM*,20µM*
Nc1[nH]nc2c1NN(c1ccc(Cl)cc1Cl)N2,17%,-17%,20µM*
CCOc1ccccc1NC(=O)C(Cc1ccccc1)NS(=O)(=O)c1ccc(Br)s1 (stereo not drawn),/,6%,5%
COc1ccc(OC2C(=O)N(c3ccc(C)c(C)c3)C2c2ccc(OC)c(OC)c2)cc1 (stereo not drawn),?,0%,?
